Reference: the supplement of paper PMC5641865, “A screen for kinase inhibitors identifies antimicrobial imidazopyridine aminofurazans as specific inhibitors of the Listeria monocytogenes PASTA kinase PrkA” (The Journal of Biological Chemistry, 2017)
± gives the standard deviation of the averaged measurements.

System: Listeria monocytogenes 10403S
Assay: growth inhibition relative to ceftriaxone-alone control; higher = stronger potentiation of ceftriaxone growth inhibition
Conditions: 10 µM; ceftriaxone 1 ug/ml; 12 h
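Also: End-point A600 read in BHI broth at 37 °C with 2% DMSO, inhibition computed as (1 − OD with compound plus ceftriaxone ÷ OD with ceftriaxone only) × 100.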

SMILES	growth inhibition [%]
Nc1ncnc2occ(-c3ccc(NC(=O)Nc4cc(C(F)(F)F)ccc4F)cc3)c12	-0.902 ± 0.59
N#Cc1ccc2c(-c3ccnc(NC4CC4)n3)c(-c3ccc(F)cc3)nn2c1	7 ± 2.3
Cn1cc(-c2ccc3nnc(C(F)(F)c4ccc5ncccc5c4)n3n2)cn1	17.1 ± 33
O=C(c1ccc(/C=C/c2n[nH]c3ccccc23)cc1)N1CCNCC1	7.15 ± 1.2
NS(=O)(=O)c1ccc(N/N=C2\C(=O)Nc3ccc(C(=O)NCc4ccncc4)cc32)cc1	-9.46 ± 18
Fc1cccc(COc2ccc(Nc3ncnc4sc(-c5cccs5)cc34)cc2Cl)c1	-4.36 ± 4.4
CC1=C(C(=O)Nc2ccc3[nH]nc(C)c3c2)C(c2ccc(C(F)(F)F)cc2)CC(=O)N1 (stereo not drawn)	-1.71 ± 13
NS(=O)(=O)c1cccc(Nc2cc(-c3ccc(F)cc3)n[nH]2)c1	-5.13 ± 10
CS(=O)(=O)CCNCc1ccc(-c2ccc3ncnc(Nc4ccc(OCc5ccccc5)c(Br)c4)c3c2)o1	-2.35 ± 3.3
CCCNc1cccc(-n2ncc3c(N/N=C/c4ccncc4)ncnc32)c1	-6.32 ± 14
O=C1Nc2ccccc2/C1=C/Nc1ccc(-n2cncn2)cc1	0.116 ± 3.5
COC(=O)Nc1nc2cc(Oc3ccc(NC(=O)Nc4cccc(C(=O)O)c4)cc3)ccc2[nH]1	7.27 ± 7.2
c1ccc(-c2n[nH]cc2-c2ccnc(-c3ccc(OCCn4ccnc4)cc3)c2)nc1	-3.25 ± 8
COC(=O)c1sc(-n2cnc3cc(OC)c(OC)cc32)cc1OCc1ccccc1C(F)(F)F	0.599 ± 0.69
Cc1cc2c(F)c(Oc3ncnn4cc(OC[C@@H](C)O)c(C)c34)ccc2[nH]1	15.5 ± 23
O=C(Nc1n[nH]c2cc(-c3ccc(F)cc3)ccc12)C1CC1	-9.6 ± 16
CCn1c(-c2nonc2N)nc2cnc(Oc3cccc(NC(=O)c4ccc(OCCN5CCOCC5)cc4)c3)cc21	0.09 ± 1.7
COCCOc1ccc2c(c1)ncn2-c1ccc2cccc(N3CCC(N)CC3)c2n1	7.08 ± 14
Nc1ccc(-c2ccc3ncc4ccc(=O)n(-c5cccc(C(F)(F)F)c5)c4c3c2)cn1 [Torin 2]	-20 ± 12
COc1cc(N2CCN(C(C)C)CC2)ccc1Nc1nc(Nc2ccc(F)cc2C(=O)NC[C@@H](O)CO)c2cc[nH]c2n1	5.09 ± 0.17
Cc1cc2c(F)c(Oc3ncnn4cc(OC[C@@H](C)OC(=O)[C@H](C)N)c(C)c34)ccc2[nH]1	100.2 ± 0.95
O=C(NCCCNc1nc(Nc2cccc(NC(=O)N3CCCC3)c2)ncc1I)c1cccs1	-19.4 ± 21
Cn1cc(-c2ccc3nnc(Sc4ccc5ncccc5c4)n3n2)cn1	18 ± 20
